Values joined by “and” are separate entries in the source; they are usually repeats but may differ in a detail not shown here. Equal entries are not always repeated. Inconclusive results are not listed. The source holds several records for some structures; these can differ, active in one and inactive in another. Active and inactive are the calls of the source. Unless noted, calls follow the shape of the dose curve; as a rule, active = well fitted curve in the direction sought with a large enough effect in the repeat runs; inconclusive = weak or mixed curves; inactive = no such curve, though single readings can be large; an effect the other way counts as inactive or inconclusive.
Legend:
[1] = qHTS assay to identify small molecule agonists of H2AX (AID 1224845; active = well fitted activation curve with a large enough effect in the signal ratio in the repeat runs, not every such curve was filed as active; the % refers to the signal ratio)
Procedure, shortened: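 Wild-type CHO-K1 cells, plated overnight, exposed 3hr at 37C to 15 concentrations (0.76% DMSO final). Lysed, then HTRF anti-pH2AX (S139) cryptate and anti-H2AX-d2 antibodies, 24 hr room temperature; 665/620 nm emission read.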

[2] = qHTS assay to identify small molecule agonists of the hypoxia (HIF-1) signaling pathway (AID 1224846; active = well fitted activation curve with a large enough effect in the signal ratio in the repeat runs, not every such curve was filed as active; the % refers to the signal ratio)
Procedure, shortened: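 ME-180 HRE-bla reporter cells; compounds in DMSO, 17 h at 37C; read-out beta-lactamase via CCF4-AM FRET.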

[3] = qHTS assay to identify small molecule agonists of H2AX - cell viability counter screen (AID 1224847; calls by dose curve; also: top concentration of the series differs between compounds; nearly all actives have a fitted effect of over 30% in size)
Procedure, shortened: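 CHO-K1 cells plated overnight at 37C, then exposed 3 h at 37C to compounds at 15 concentrations (0.76% DMSO final). Viability by CellTiter-Glo luminescence after 30 min at room temperature.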

[4] = qHTS assay to identify small molecule antagonists of the estrogen related receptor (ERR) signaling pathway from Tox21 library (AID 1224848); also: nearly all actives have a fitted effect of over 50% in size; also: potency is read from the fitted curve at half-maximal effect
Procedure, shortened: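 Quantitative high-throughput format: ERR reporter cells (2,000/well) pre-incubated 6 h, treated 18 h at 37 C with compounds in DMSO alongside positive and negative controls, then read by ONE-Glo luminescence.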

[5] = qHTS assay to identify small molecule agonists of the estrogen related receptor (ERR) signaling pathway from Tox21 library (AID 1224849; calls by dose curve; also: nearly all actives have a fitted effect of over 15% in size); conditions: ERR reporter cell line, ONE-Glo luciferase, 18 h
Procedure, shortened: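 Luciferase activity in ERR pathway reporter cells served as the agonist readout; exposure lasted 18 h at 37 C, with ONE-Glo detection after 30 min at room temperature.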

[6] = qHTS RealTime-Glo MT Cell Viability Assay in HepG2 cells - 24 hour (AID 1224867); also: nearly all actives have a fitted effect of over 50% in size
Procedure, shortened: (§1)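 Tox21 10K library screened in qHTS format on HepG2 cells carrying RealTime-Glo reagents. Compounds were added after a 5 h preincubation, and the luminescent signal from continuous culture was measured repeatedly during 40 h treatment.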

[7] = A CellTox Green Cytotoxicity Assay to monitor cytotoxicity in HEK293 cells - 0 hour (AID 1224869); also: nearly all actives have a fitted effect of over 50% in size; also: potency is read from the fitted curve at half-maximal effect
Procedure, shortened: (§2)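 Real-time, in one plate: 600 HEK293 cells/well with dead-cell DNA dye, pinned compound after 5 h, 37 C incubation over 40 h; viable cells give no appreciable fluorescence.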

[8] = qHTS RealTime-Glo MT Cell Viability Assay in HepG2 cells - 40 hour (AID 1224870); also: nearly all actives have a fitted effect of over 50% in size
Procedure, shortened: (§3)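 HepG2 cells (600/well) mixed with RealTime-Glo MT reagent, settled 5 h at 37 C/5% CO2 before compound addition. Nonlytic NanoLuc luminescence from viable-cell prosubstrate reduction read repeatedly during 40 h treatment at 37 C.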

[9] = A CellTox Green Cytotoxicity Assay to monitor cytotoxicity in HEK293 cells - 40 hour (AID 1224871); also: nearly all actives have a fitted effect of over 45% in size; also: potency is read from the fitted curve at half-maximal effect
Procedure, shortened: as §2

[10] = qHTS RealTime-Glo MT Cell Viability Assay in HEK293 cells - 16 hour (AID 1224872); also: nearly all actives have a fitted effect of over 50% in size; also: potency is read from the fitted curve at half-maximal effect
Procedure, shortened: (§4)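 Luminescence generated by NanoLuc from substrate produced by living HEK293 cells served as the viability signal. Each value reflects the reading at its stated time point during continuous 40 h compound exposure at 37 C.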

[11] = qHTS RealTime-Glo MT Cell Viability Assay in HepG2 cells - 8 hour (AID 1224873); also: nearly all actives have a fitted effect of over 55% in size
Procedure, shortened: as §3

[12] = qHTS RealTime-Glo MT Cell Viability Assay in HEK293 cells - 40 hour (AID 1224874); conditions: RealTime-Glo luminescence; max response: stronger effect = lower value; also: nearly all actives have a fitted effect of over 50% in size; also: potency is read from the fitted curve at half-maximal effect
Procedure, shortened: (§5)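 Kinetic, non-lysing viability readout. Seed HEK293 (600/well) with reagent, incubate 5 h at 37 C/5% CO2, pin 23 nL compound in DMSO, incubate at 37 C, read luminescence at 0, 8, 16, 24, 32, 40 h.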

[13] = A CellTox Green Cytotoxicity Assay to monitor cytotoxicity in HEK293 cells - 24 hour (AID 1224875); also: nearly all actives have a fitted effect of over 45% in size
Procedure, shortened: as §2

[14] = A CellTox Green Cytotoxicity Assay to monitor cytotoxicity in HepG2 cells - 16 hour (AID 1224876); also: nearly all actives have a fitted effect of over 45% in size; also: potency is read from the fitted curve at half-maximal effect
Procedure, shortened: (§6)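 Cytotoxicity was tracked as dead-cell DNA fluorescence in HepG2 cells treated with test compounds at 37 C; each time-point value comes from one kinetic series spanning 0, 8, 16, 24, 32 and 40 h.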

[15] = qHTS RealTime-Glo MT Cell Viability Assay in HepG2 cells - 32 hour (AID 1224877); also: nearly all actives have a fitted effect of over 55% in size
Procedure, shortened: as §1

[16] = A CellTox Green Cytotoxicity Assay to monitor cytotoxicity in HepG2 cells - 24 hour (AID 1224878); also: nearly all actives have a fitted effect of over 45% in size; also: potency is read from the fitted curve at half-maximal effect
Procedure, shortened: as §6

[17] = A CellTox Green Cytotoxicity Assay to monitor cytotoxicity in HepG2 cells - 40 hour (AID 1224879); also: nearly all actives have a fitted effect of over 40% in size; also: potency is read from the fitted curve at half-maximal effect
Procedure, shortened: as §6

[18] = qHTS RealTime-Glo MT Cell Viability Assay in HEK293 cells - 0 hour (AID 1224880)
Procedure, shortened: as §5

[19] = qHTS RealTime-Glo MT Cell Viability Assay in HEK293 cells - 32 hour (AID 1224868); also: nearly all actives have a fitted effect of over 50% in size; also: potency is read from the fitted curve at half-maximal effect
Procedure, shortened: as §4

[20] = A CellTox Green Cytotoxicity Assay to monitor cytotoxicity in HEK293 cells - 32 hour (AID 1224881); also: nearly all actives have a fitted effect of over 40% in size; also: potency is read from the fitted curve at half-maximal effect
Procedure, shortened: as §2
% is scaled to controls: 0 for no effect and ±100 for the full control effect.

Cc1cc(Cl)ccc1N=CN(C)C
inactive: Potency [1] | outcome [2] | Potency [3] | Potency [4] | activity change, positive = activation ([5]; at 92.4 µM (top of the series)) -6.81% and 2.85% | Potency [6] | Potency [7] | Potency [8] | Potency [9] | Potency [10] | Potency [11] | max response [12] 2.7% and 1.16% | Potency [13] | Potency [14] | Potency [15] | Potency [16] | Potency [17] | Potency [18]

CCC(=O)Nc1ccc(Cl)c(Cl)c1
inactive: Potency [1] | outcome [2] | Potency [3] | Potency [6] | Potency [7] | Potency [8] | Potency [9] | Potency [11] | Potency [13] | Potency [14] | Potency [16] | Potency [17] | Potency [18] | Potency [20]
active: Potency [19] 44.5 µM | Potency [10] 44.5 µM | Potency [12] 22.3 µM and 43.6 µM

CC(C)CON=O
inactive: Potency [1] | outcome [2] | Potency [3] | Potency [6] | Potency [19] | Potency [7] | Potency [8] | Potency [9] | Potency [10] | Potency [11] | max response [12] 8.89% and 0.247% | Potency [13] | Potency [14] | Potency [16] | Potency [17] | Potency [18] | Potency [20]

[Cl-].[Cl-].[Cl-].[Fe+3]
inactive: Potency [1] | outcome [2] | Potency [3] | Potency [6] | Potency [19] | Potency [7] | Potency [8] | Potency [9] | Potency [10] | Potency [11] | Potency [13] | Potency [14] | Potency [15] | Potency [16] | Potency [17] | Potency [18]

O=C1CCCO1
inactive: Potency [1] | outcome [2] | Potency [3] | Potency [4] | activity change, positive = activation ([5]; at 92.4 µM (top of the series)) 3.83% and -0.0508% | Potency [6] | Potency [19] | Potency [7] | Potency [8] | Potency [9] | Potency [10] | Potency [11] | max response [12] 17.8% and -9.6% | Potency [13] | Potency [14] | Potency [15] | Potency [16] | Potency [17] | Potency [18] | Potency [20]

CCC/C=N/O
inactive: Potency [1] | outcome [2] | Potency [3] | Potency [6] | Potency [19] | Potency [7] | Potency [8] | Potency [9] | Potency [10] | Potency [11] | Potency [13] | Potency [14] | Potency [16] | Potency [17] | Potency [18] | Potency [20]

CCCCCCCCCCCCCl
inactive: Potency [1] | outcome [2] | Potency [3] | Potency [6] | Potency [19] | Potency [8] | Potency [10] | Potency [11] | max response [12] 0% and 16.5% | Potency [15] | Potency [18]
inactive and 13.8 µM (active): Potency [14]
inactive and 17.4 µM (active): Potency [9]
inactive and 12.3 µM (active): Potency [16] | Potency [17]
inactive and 24.5 µM (active): Potency [7]
inactive and 19.5 µM (active): Potency [20]

Clc1cccc(Cl)c1
inactive: Potency [1] | outcome [2] | Potency [3] | Potency [4] | activity change, positive = activation ([5]; at 92.4 µM (top of the series)) -0.0986% and 9.44% | Potency [6] | Potency [19] | Potency [7] | Potency [9] | Potency [10] | Potency [11] | max response [12] 0.4% and 0.365% | Potency [13] | Potency [14] | Potency [15] | Potency [16] | Potency [17] | Potency [18]

O=P(OCCCl)(OCCCl)OCCCl
inactive: Potency [1] | outcome [2] | Potency [3] | Potency [4] | activity change, positive = activation ([5]; at 92.4 µM (top of the series)) 1.87% and 3.07% | Potency [6] | Potency [19] | Potency [7] | Potency [9] | Potency [10] | Potency [11] | max response [12] -9.18% and -11.6% | Potency [13] | Potency [14] | Potency [15] | Potency [16] | Potency [17] | Potency [18]

CCOP(=O)(OCC)OCC
inactive: Potency [1] | outcome [2] | Potency [3] | Potency [4] | activity change, positive = activation ([5]; at 92.4 µM (top of the series)) -7.79% and 1.86% | Potency [6] | Potency [19] | Potency [7] | Potency [8] | Potency [9] | Potency [10] | Potency [11] | max response [12] 0.385% and 0.0295% | Potency [13] | Potency [14] | Potency [15] | Potency [16] | Potency [17] | Potency [18] | Potency [20]

CNC(=O)Oc1cccc2c1OC(C)(C)C2
inactive: Potency [1] | outcome [2] | Potency [3] | Potency [4] | activity change, positive = activation ([5]; at 92.4 µM (top of the series)) 3.12% and 1.27% | Potency [6] | Potency [7] | Potency [8] | Potency [9] | Potency [10] | Potency [11] | max response [12] -0.656% and 0.539% | Potency [13] | Potency [14] | Potency [16] | Potency [17] | Potency [18] | Potency [20]

COP(=S)(OC)Oc1ccc(Sc2ccc(OP(=S)(OC)OC)cc2)cc1
inactive: Potency [1] | outcome [2] | Potency [3] | activity change, positive = activation ([5]; at 42.5 µM (top of the series)) -3.82% | activity change, positive = activation ([5]; at 92.4 µM (top of the series)) -40% | Potency [6] | Potency [19] | Potency [7] | Potency [8] | Potency [9] | Potency [10] | Potency [11] | Potency [13] | Potency [14] | Potency [16] | Potency [17] | Potency [18] | Potency [20]
27.3 µM (active) and inactive: Potency [4]

— PubChem BioAssay (Tox21)
